An excerpt weighted towards active compounds, which were near 12% of everything screened.
OTUD3 block – human OTUD3 deubiquitinase inhibition; purified OTUD3, Ub-rhodamine fluorescence, 2 h; inhibition, % at 25 µM; 0.7% of 47,000 active
USP17 block – human USP17-like deubiquitinase inhibition; purified USP17, Ub-rhodamine cleavage fluorescence, 3 h; AID 1645855; inhibition, % at 50 µM; 6.5% of 47,000 active
USP30 block – human USP30 deubiquitinase inhibition. 5.3% of 47,000 active. Q70CQ3. purified USP30, Ub-rhodamine cleavage fluorescence. inhibition, % at 25 µM
Target sequence (Q70CQ3 whole entry, looked up): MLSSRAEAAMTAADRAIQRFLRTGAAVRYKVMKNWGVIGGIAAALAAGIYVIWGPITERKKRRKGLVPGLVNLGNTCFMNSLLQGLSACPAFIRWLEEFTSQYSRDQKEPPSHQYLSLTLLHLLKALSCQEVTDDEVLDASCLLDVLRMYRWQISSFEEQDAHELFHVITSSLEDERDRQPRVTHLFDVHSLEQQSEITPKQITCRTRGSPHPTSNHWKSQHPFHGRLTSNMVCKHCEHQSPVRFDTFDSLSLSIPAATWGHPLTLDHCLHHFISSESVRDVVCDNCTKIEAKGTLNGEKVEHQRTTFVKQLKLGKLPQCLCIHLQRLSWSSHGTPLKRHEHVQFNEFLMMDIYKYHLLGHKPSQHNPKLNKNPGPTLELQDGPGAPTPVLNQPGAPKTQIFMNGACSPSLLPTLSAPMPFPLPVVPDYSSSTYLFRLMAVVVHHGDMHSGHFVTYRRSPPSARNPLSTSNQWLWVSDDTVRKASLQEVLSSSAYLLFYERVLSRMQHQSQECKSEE
USP28 block – inhibitors of human USP28 deubiquitinase; Q96RU2; purified USP28, Ub-rhodamine cleavage fluorescence, 30 min; inhibition, % at 25 µM; 3% of 47,000 active
Large screens that a line does not name were inactive. No stated cut-off is given here; in the data, active means inhibition above about 30%; inactive means the rest.

COc1ccc(NS(=O)(=O)c2cccc(NC(=O)COc3ccc(C#N)cc3)c2)cc1	none
O=C(CCc1nnc2n(Cc3ccc(F)cc3)c(=O)c3ccccc3n12)N1CCN(c2ccccn2)CC1	USP30 block 53
CC(=O)N1CCCc2cc(S(=O)(=O)NCc3ccc4c(c3)OCO4)ccc21	none
Cc1cccc(-c2c(NC(=O)c3ccc(Cl)cc3Cl)n(C)c3ccccc3c2=O)c1	none
O=C(NCc1ccco1)c1ccc(Oc2cc(Cl)cc(Cl)c2)o1	USP17 block 37 (no result: USP30 block, USP28 block)
O=C(Nc1ccc(NC(=O)C(c2ccccc2)c2ccccc2)cc1)c1cccs1	none
COc1ccc(S(=O)(=O)N2CCN(C(=O)c3cnc4ccccc4n3)CC2)cc1OC	none
C=C1O[C@](CO)(n2cnc3c(N)ncnc32)[C@@H](O)[C@H]1O	none
Nc1ncnc2c1ncn2[C@@H]1O[C@H](CO)C[C@@H]1O	OTUD3 block 50, USP17 block 50, USP28 block 44
O=C(c1ccc2c(c1)CCN2C(=O)C1CC1)N1CCCC1	none
CCc1nc(-c2cc(C(=O)N3CCOCC3)c3ccccn23)cs1	none
Cc1ccc(Nc2c(-c3cccnc3)nc3cc(C)ccn23)cc1	USP30 block 31.9, USP28 block 33.0
Cc1ccc(-c2cc(NC(=O)C(C)C)c(=O)n(CC(=O)Nc3cccc(F)c3)n2)cc1	none
O=C(NCCN1CCCC1)c1nc2c(o1)CN(C(=O)c1cccnc1)C2	none
O=C(O)CC1(CC(=O)NCc2cccc(Cl)c2)CCCCC1	none
COc1ccc(NC(=O)Nc2ccc(-c3nnc(-c4ccccc4)o3)cc2)cc1OC	none
Cc1ccc2c(c1C)NC(=O)[C@]21N2CCC[C@H]2[C@@H](C(=O)c2cc3ccccc3o2)[C@]12C(=O)Nc1ccccc12	USP17 block 44
O=C(NCc1ccccc1Cl)C(=O)NCC(c1cccnc1)N1CCN(c2ccccc2)CC1 (stereo unspecified)	none
Cc1ccsc1C1CCCCCN1S(=O)(=O)c1ccc(Cl)cc1 (stereo unspecified)	none
CCCCc1nc2sc3c(SCC(=O)Nc4ccc(C)cc4)ncnc3c2c2c1CCC2	none
O=C1Nc2ccccc2S/C1=C/c1ccccc1	none
COc1ccccc1OCc1nnc(SCC(=O)c2ccc(F)cc2)n1C	none
COc1ccc(OC)c(/C=C(/C#N)c2nc(-c3ccc4c(c3)OCO4)cs2)c1	none
Cc1nc(Nc2ncc(C)s2)cc(C2CN(C(=O)Cc3ccccc3)CCO2)n1 (stereo unspecified)	USP17 block 38, USP30 block 55
Cc1ccc(S(=O)(=O)N2CCN(S(=O)(=O)N3CCCCCC3)CC2)cc1	USP30 block 40
O=C(c1ccc2c(c1)N(Cc1ccccc1F)C(=O)c1ccccc1S2)N1CCC2(CC1)OCCO2	none
Cc1c(C)c2ccc(OCC(=O)NCc3ccncc3)c(C)c2oc1=O	USP17 block 46, USP30 block 81
CCOC(=O)c1ccc(NC(=O)CC2C(=O)N(c3ccc(OC)cc3)C(=O)N2C2CCCCC2)cc1 (stereo unspecified)	none
Cc1ccc(Cn2c(=O)n(CCC(=O)NCCc3ccccc3)c(=O)c3ccccc32)cc1	USP17 block 46, USP30 block 63
O=C(NCCCN1CCOCC1)c1ccc2c(c1)N(Cc1ccc(Cl)cc1)C(=O)c1ccccc1S2	none
COc1cc2c(cc1CN1C[C@@H](c3cccnc3)[C@@]3(CCCC(=O)N3)C1)CCC2	none
CCn1cc(S(=O)(=O)Nc2ccccc2F)c2cccnc21	none
c1nnc(Nc2cncc(C3CCCN3)n2)s1 (stereo unspecified)	none
CCOc1cc(N2CCOCC2)c(OCC)cc1NC(=O)c1ccccc1Oc1ccccc1	none
Cc1ccc(-n2cc(C(=O)N3CCc4ccccc4C3)nn2)cc1	none
COc1cccc(NC(=O)c2ccc(-c3csc(C)n3)cc2)c1	USP28 block 60
CCc1ccc(-c2nc(SCC(=O)Nc3ccc4[nH]c(=O)[nH]c4c3)n[nH]2)cc1	USP17 block 36.7, USP30 block 58.1
Cc1ccc2[nH]c(=O)c(CN(CC3COCCO3)S(=O)(=O)c3ccc(F)cc3)cc2c1 (stereo unspecified)	USP17 block 76
O=C(OCc1cccc(Cl)c1)c1ccc2ccccc2n1	USP28 block 91
COc1cccc(N2CCN(C(=O)CCNS(=O)(=O)c3ccc4c(c3)CCC(=O)N4)CC2)c1	USP17 block 58
CC1Cc2ccccc2N1C(=O)Cn1c(=O)cc(O)c2ccccc21 (stereo unspecified)	USP28 block 57
COc1ccc(C2CC(c3ccc(OC)cc3)n3ncnc3N2C(=O)C2CC2)cc1 (stereo unspecified)	USP30 block 37
COc1ccc(NC(=O)NCCN2CCN(c3ccc(Cl)cc3)CC2)cc1	none
CN(C)c1nc2c(c(=O)[nH]c(=O)n2C)n1CC(=O)c1ccccc1	none (no result: USP30 block, USP28 block)
COc1ccccc1N1CCN(CCNC(=O)Nc2cccc(C)c2C)CC1	none
COc1cc2c(cc1OC)-c1cc(Nc3ccc(Br)cc3)nc(=O)n1CC2	USP30 block 53.2
COc1ccc(NS(=O)(=O)c2cc(NC(=O)CC(=O)c3ccc([N+](=O)[O-])cc3)ccc2Cl)cc1	USP17 block 49
COc1cccc(NC(=O)c2ccc(SCCN3CCOCC3)nc2)c1	USP28 block 40
COc1ccc(NS(=O)(=O)c2cc(OC)ccc2NC(=O)c2cc3c(s2)CCC3)cc1	USP17 block 31
Cc1ncc(C(=O)NCc2ccco2)c(C)n1	none (no result: USP30 block, USP28 block)
N#Cc1c(-c2ccccc2)ccn(Cc2cccc(C(F)(F)F)c2)c1=O	USP17 block 53, USP30 block 44
CCCn1c(=O)c2sccc2n2c(CCC(=O)N3CCc4ccccc4C3)nnc12	none (no result: USP17 block)
COc1ccc2c(c1)c1ncn(CCC3=CCCCC3)c(=O)c1n2C	USP30 block 31, USP28 block 47
O=C(Nc1cccc(C(F)(F)F)c1)c1ccc(-c2nc(-c3ccc(Cl)cc3Cl)cs2)cc1	USP17 block 32
O=C(c1ccncc1)N1C[C@@H]2OCC(=O)N(c3ccccc3)[C@@H]2C1	none
COc1ccc(NC(=O)C2CCN(C3=NS(=O)(=O)c4ccccc43)CC2)cc1	USP17 block 43, USP30 block 41
Cc1cccc(N2CCN(C(=O)CN3Cc4ccccc4C3=O)CC2)c1C	none
CCOc1ccc(-c2nc(SCC(=O)Nc3cccc(C)c3)n3[nH]c(=O)cc3n2)cc1	USP17 block 40
Cc1ccc(Cn2nnc3c(=O)n(Cc4nc(-c5ccc(C)cc5)no4)cnc32)cc1	USP17 block 34
COc1ccc(NC(=O)c2nnn(-c3ccccc3C)c2C)cc1OC	USP28 block 72
CC(C)n1cc2cc(C(=O)NC3CCN(Cc4ccccc4)CC3)sc2c1	none
CC(NC(=O)c1ccccc1)c1nc2ccccc2n1CC(=O)NC1CCCCC1 (stereo unspecified)	USP17 block 38.6, USP30 block 38.8
CCOc1ccc(C2=NCCNC3=C2C(c2ccccc2)N(c2ccccc2)C3=O)cc1 (stereo unspecified)	USP30 block 53.7
COc1ccc(CC(=O)N2CCc3cc(OC)c(OC)cc3C2COc2ccc([N+](=O)[O-])cc2)cc1 (stereo unspecified)	USP30 block 44
CC(=O)O[C@H]1CC[C@]2(C)[C@H]3Cc4c(O)cc5c(c4O[C@]3(C)CC[C@H]2C1(C)C)CNC5=O	USP17 block 34
